Sampled rows, rich in hits. Any-hit rate of the full collection: about 6%.
D3 ag – agonists of human D3 dopamine receptor; P35462; D3R DiscoveRx beta-arrestin cells, luminescence, 90 min; max activation, %; 410,000 tested, 0.58% active; in the data active = max activation above about 30%; also: 0% is about no effect
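Cells at 1500/well, incubated overnight, then treated with pinned compounds (dopamine as control) for 90 min at 37 degrees C. DiscoveRx reagent added for 30 - 60 minutes at room temperature; luminescence read.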
D1 antag – blocks dopamine activation of the human D1 receptor | HEK293 TREx D1 cells, calcium flux, dopamine EC80; active compounds read low | activity change, negative = inhibition, % at 10 µM | P21728 | 360,000 tested, 3.2% active; in the data active = activity change below about -30%; also: % is scaled to controls: 0 for no effect and ±100 for the full control effect
Target sequence (P21728 whole entry, looked up): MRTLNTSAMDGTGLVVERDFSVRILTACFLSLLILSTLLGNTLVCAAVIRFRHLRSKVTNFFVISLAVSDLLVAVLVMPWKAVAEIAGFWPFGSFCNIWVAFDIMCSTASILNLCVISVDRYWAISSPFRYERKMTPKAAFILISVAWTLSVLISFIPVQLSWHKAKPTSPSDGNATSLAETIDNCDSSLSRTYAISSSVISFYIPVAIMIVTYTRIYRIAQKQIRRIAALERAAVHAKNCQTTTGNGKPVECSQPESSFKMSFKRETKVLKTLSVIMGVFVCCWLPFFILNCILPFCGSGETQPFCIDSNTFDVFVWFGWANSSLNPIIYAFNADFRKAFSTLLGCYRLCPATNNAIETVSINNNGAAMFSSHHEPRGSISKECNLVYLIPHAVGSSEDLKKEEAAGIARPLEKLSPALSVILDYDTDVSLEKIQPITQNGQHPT
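Compound effects on dopamine-evoked calcium signalling were measured in tetracycline-induced HEK293 Trex D1 cells. Dopamine at EC80 followed a 180 s compound pre-read, and fluorescence was tracked kinetically for 180 s more.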
DRD3 antagonist – blocks the human D3 dopamine receptor; P35462; max response, negative = inhibition, %; AID 652054; D3R cells, DiscoveRx beta-arrestin luminescence, antagonist mode; active compounds read low; 360,000 tested, 2.5% active; in the data active = max response below about -50%; inconclusive = no clear call, values can overlap the other calls; also: % is scaled to controls: 0 for no effect and ±100 for the full control effect
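Cells plated overnight at 1500 cells/well, then exposed to library compounds with dopamine controls for 90 minutes at 37 degrees C. DiscoveRx reagent added for 30–60 minutes at room temperature; luminescence read, quantitative HTS format.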
D1 ag – agonists of human D1 dopamine receptor. AID 504660. activation, % at 2 µM. 360,000 tested, 1% active. HEK293 T-REx D1 cells, calcium flux, agonist mode; in the data active = activation above about 30%; also: 0% is about no effect
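Agonism was scored from calcium flux recorded over 180 s (1 read/s) after pintool compound addition, following a 10-cycle baseline. Cells were inducible force-coupled HEK293 TREx D1, plated overnight at 30 C and loaded with no-wash calcium dye.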
D1 potentiator – human D1 dopamine receptor positive modulation | AID 504651 | potentiation, % at 10 µM | HEK293 TREx D1 cells, calcium flux, dopamine EC20 potentiation | P21728 | 360,000 tested, 0.036% active; in the data active = potentiation above about 30%; also: 0% is about no effect
An asterisk follows results filed as active; ? = inconclusive; . = no result shown.

SMILES	D3 ag	D1 antag	DRD3 antagonist	D1 ag	D1 potentiator
CC(C)n1cnc2c(N(C)c3ccccc3)nc(N(CCN(C)C)Cc3ccccc3)nc21	-44	-104*	-70*	28	0
O=c1c2c3c(sc2n(CCN2CCCCC2)c(=O)n1Cc1ccco1)CCCCC3	-46	-8	-93*	1	2
CCOc1ccc(CN2CCN(Cc3cc4ccccc4[nH]3)CC2CCO)cc1 (centres undefined)	1	-30*	1	41*	6
Cc1ccccc1Cn1c(=N)n(CC(O)c2ccco2)c2ccccc21 (centres undefined)	1	6	-16	6	2
CCOC(=O)CSc1nc2cc(OC)ccc2cc1C#N	-4	5	10	0	-5
O=C(NNC(=O)C1CCN(Cc2cccc(F)c2)CC1)c1cccc(Cl)c1	-20	-5	-10	2	-6
CNC[C@H](O)[C@@H](O)[C@H](O)[C@H](O)CO	8	.	.	.	.
CCCN1CCC(NC(=O)Nc2ccc(F)cc2F)CC1	-4	-4	-53*	1	-2
Cc1c(C(=O)NCc2ccc3c(c2)OCO3)sc2nc(-c3ccc(F)cc3)cn12	-2	-42*	16	4	-12
COc1ccccc1CNC(=O)CCCn1c(=O)c2cccn2c2ccccc21	2	-36*	.	26	-4
CC(CC(=O)NCc1ccc(Cl)cc1Cl)CC1=NS(=O)(=O)c2ccccc2N1 (centres undefined)	1	-1	.	21	-2
CCOc1cccc(CNCCNC(=O)c2nonc2N)c1	-11	4	-50*	3	-4
O=C(Cc1cccc(C(F)(F)F)c1)Nc1ccc(S(=O)(=O)N2CCCC2)cc1	11	15	1	3	-3
O=C(c1cc2ccccc2o1)N1CCN(CCOc2ccccc2)CC1	58*	-7	25	3	0
Cc1ccc2c(c1)-c1c(ssc1=S)C(C)(C)N2C(=O)c1ccco1	-26	8	-62*	-2	-3
O=C(Nc1ccncc1)C1CCN(S(=O)(=O)c2cccc(C(F)(F)F)c2)CC1	1	-44*	13	8	.
CCc1cccc(C)c1NS(=O)(=O)c1ccc(-n2cccn2)cc1	-1	-47*	.	22	-1
CCOC(=O)c1cc(-c2ccccc2)n(CCCC(=O)Nc2ccc(CC)cc2)c1C	5	-30	.	8	-8
CCc1ccc(NC(=O)CC2C(=O)N(c3ccc(Cl)cc3)C(=O)N2C2CCCC2)cc1 (centres undefined)	-1	-3	.	8	0
Cc1onc(-c2ccccc2)c1C(=O)NCCc1ccncc1	-11	-2	-11	4	-2
C=CCNC(=O)CSc1nnc(-c2ccc(S(=O)(=O)N3CCCC3)cc2)n1C	0	-5	9	6	.
COc1ccc(Br)cc1CNC(=O)c1cnc2sc(N3CCCCCC3)nn2c1=O	-27	-5	.	1	-6
N#CNC(=Nc1cccc(C(F)(F)F)c1)SCc1ccc(C(=O)O)cc1	-7	-10	-2	1	-2
Cc1ccc(S(=O)(=O)NCc2ccc(C(=O)NC3CC3)cc2)cc1	11	-6	1	2	-3
CCOC(=O)N1CCN(C2CC(=O)N(c3ccc(F)cc3)C2=O)CC1 (centres undefined)	2	0	13	0	4
Cc1ccc(Cl)cc1N1CCN(C(=O)c2cc3c(-c4ccccc4F)nn(C)c3s2)CC1	18	24	.	14	8
C=CC(=O)Nc1ccc(CN2C(=O)N(c3c(Cl)c(OC)cc(OC)c3Cl)Cc3cnc(NCCCCN(CC)CC)nc32)cc1	-36	.	-65*	.	.
CN(CC(=O)N1CCOCC1)Cc1c(Cl)cccc1NC(=O)c1ccccc1	0	.	.	.	.
CCn1c(C(=O)Nc2c(C)cccc2C)cc2sc(Cl)cc21	-5	-42*	.	1	-9

Compound activity as filed in PubChem.
